OTUD3 block = human OTUD3 deubiquitinase inhibition; AID 1645858; inhibition, % at 25 µM; purified OTUD3, Ub-rhodamine fluorescence, 2 h; Q5T2D3; 47,000 compounds, 0.7% hits
USP10 block = inhibitors of human USP10 deubiquitinase. 47,000 compounds, 1.1% hits. Q14694. inhibition, % at 20 µM. purified USP10, Ub-rhodamine fluorescence, 60 min
UCHL1 block = inhibitors of human UCHL1 deubiquitinase; inhibition, % at 20 µM; 47,000 compounds, 0.2% hits; purified UCHL1, Ub-rhodamine cleavage fluorescence; AID 1645859
USP8 block = human USP8 deubiquitinase inhibition; P40818; purified USP8, Ub-rhodamine cleavage fluorescence, 30 min; inhibition, % at 20 µM; 47,000 compounds, 4.2% hits; AID 1645853
Target sequence (P40818 whole entry, looked up): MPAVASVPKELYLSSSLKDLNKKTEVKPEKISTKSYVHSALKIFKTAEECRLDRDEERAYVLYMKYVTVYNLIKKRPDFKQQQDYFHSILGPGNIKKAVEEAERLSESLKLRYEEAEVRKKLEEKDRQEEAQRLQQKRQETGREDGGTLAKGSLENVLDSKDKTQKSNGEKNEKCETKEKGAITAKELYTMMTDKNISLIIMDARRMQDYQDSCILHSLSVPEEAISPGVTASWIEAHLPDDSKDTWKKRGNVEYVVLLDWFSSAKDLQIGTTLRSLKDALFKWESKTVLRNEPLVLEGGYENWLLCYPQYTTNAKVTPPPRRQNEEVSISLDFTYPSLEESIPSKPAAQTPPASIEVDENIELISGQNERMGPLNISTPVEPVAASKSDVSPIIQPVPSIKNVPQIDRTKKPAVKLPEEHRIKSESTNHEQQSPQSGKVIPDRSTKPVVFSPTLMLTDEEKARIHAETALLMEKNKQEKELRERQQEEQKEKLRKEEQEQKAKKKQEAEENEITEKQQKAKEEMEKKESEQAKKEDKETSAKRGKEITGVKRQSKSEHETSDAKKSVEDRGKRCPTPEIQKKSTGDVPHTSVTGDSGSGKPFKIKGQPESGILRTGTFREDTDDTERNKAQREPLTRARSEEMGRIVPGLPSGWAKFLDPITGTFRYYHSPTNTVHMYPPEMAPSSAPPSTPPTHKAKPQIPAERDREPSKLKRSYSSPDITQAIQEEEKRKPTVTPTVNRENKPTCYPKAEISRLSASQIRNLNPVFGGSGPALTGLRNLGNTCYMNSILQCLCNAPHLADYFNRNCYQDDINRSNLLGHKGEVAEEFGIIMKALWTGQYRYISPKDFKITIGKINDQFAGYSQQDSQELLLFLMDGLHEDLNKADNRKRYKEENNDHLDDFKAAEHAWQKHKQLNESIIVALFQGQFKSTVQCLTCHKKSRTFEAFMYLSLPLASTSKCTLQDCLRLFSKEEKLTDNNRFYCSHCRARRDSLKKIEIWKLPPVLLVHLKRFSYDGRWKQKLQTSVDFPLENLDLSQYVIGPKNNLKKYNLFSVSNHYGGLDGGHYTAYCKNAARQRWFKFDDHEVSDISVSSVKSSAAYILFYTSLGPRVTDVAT
USP7 inh = human USP7 deubiquitinase inhibition; 47,000 compounds, 0.3% hits; Q93009; AID 1645854; purified USP7, Ub-rhodamine cleavage fluorescence; inhibition, % at 20 µM
Of the large screens only hits and unclear results are named; the others gave an inactive call. The list is not random: actives were taken first. Their share in the collection is about 4.9%. Rule as the data show it: active = inhibition above about 30%; inactive = the rest.

O=C(Nc1ccc(Cl)cc1)Nc1cccn2ncnc12	none
COc1ccccc1N1CCN(C(=O)/C=C/c2ccc(OCc3ccc(Br)cc3)cc2)CC1	none
Cc1cccc(NC(=O)C(=O)NCC(c2cccnc2)N2CCc3ccccc3C2)c1 (stereo unspecified)	USP8 block 61
Cn1nc(C(=O)N2CCC(c3ccccc3)C2)c2c1-c1ccsc1CC2 (stereo unspecified)	USP8 block 74
O=C(NCc1ccc(F)cc1Cl)c1ccc(-c2cccnc2)nc1	none
COc1cc(O)c2c(O)c3c(cc2c1)C[C@@]1(O)CC(=O)C(C(N)=O)=C(O)[C@@]1(O)C3=O	OTUD3 block 46, UCHL1 block 70, USP7 inh 65
Cc1cccc(C(=O)NC(c2ccccc2)c2cccnc2)c1 (stereo unspecified)	none
COC(=O)Nc1cccn(Cc2c(Cl)cccc2Cl)c1=O	OTUD3 block 81, USP10 block 50, USP8 block 93
CC(NC(=O)c1ccccc1)c1nc2ccccc2n1CC(=O)Nc1ccc2c(c1)OCO2 (stereo unspecified)	USP10 block 56.3, USP8 block 74.0
CN(C)C(=O)CN1C[C@@]23CN(C(=O)c4ccccn4)C[C@@H](C[C@@H]2S1(=O)=O)O3	none
O=C(COc1cccc(-c2noc(-c3ccc([N+](=O)[O-])cc3)n2)c1)Nc1ccccc1	none
COc1ccc(Cl)cc1Nc1ncnc2sccc12	none
CC1CCN(c2nc(F)c3c(c2F)S(=O)(=O)CCN3CC2CCCO2)CC1 (stereo unspecified)	none
COc1ccc(-c2nc3c(c(SCC(=O)Nc4ccccc4C)n2)COC(C)(C)C3)cc1	none
Oc1ccc(Br)cc1CNc1ccc(F)cc1	USP8 block 85
O=C1CN(C(=O)COc2ccc(F)cc2Cl)c2ccccc2N1	none
O=C(C1CC1)N1CCCC(c2ccnc(Nc3ccccc3)n2)C1 (stereo unspecified)	none
c1ccc2c(N3CCCC3)nnc(-c3nc(C4CC4)no3)c2c1	none
O=C1CC2C3CCC(=O)c4c(O)ccc(c43)C2(O)c2cccc(O)c21 (stereo unspecified)	USP8 block 35
CC(C)C(NC(=O)COc1ccccc1)C(=O)N1CCc2[nH]c3ccccc3c2C1 (stereo unspecified)	USP8 block 63
Cc1ccc(NC(=O)Cn2cncc(-c3nc(-c4ccccc4)cs3)c2=O)cc1F	USP10 block 33.4, USP8 block 40.8
CC1CC(C)CN(S(=O)(=O)c2ccc(C(=O)Nc3c(C(N)=O)oc4ccccc34)cc2)C1 (stereo unspecified)	none
O=C1NCc2ccccc2CC12CCCN(Cc1cccc(O)c1)C2 (stereo unspecified)	none
CC(=O)Nc1cccc(-c2cnc3sc(NC4CCCCC4)nn23)c1	USP8 block 47.0
CN(C(=O)C1(c2ccccc2)CC1)c1nc2c(s1)CCc1occc1-2	none
CCN(c1ccccc1)S(=O)(=O)c1ccc2[nH]cc(C(=O)NCc3cccnc3)c(=O)c2c1	USP8 block 38
CC1CCN(c2nc(F)c3c(c2F)S(=O)(=O)CCN3Cc2ccccc2)CC1	USP8 block 92
O=S1(=O)CCC(S(=O)(=O)Nc2cccc(C(F)(F)F)c2)C1 (stereo unspecified)	none
O=C(O)CSc1nnc(-c2ccccn2)n1Cc1ccco1	none
Cc1cc(C)cc(NC(=O)C2CC(=O)Nc3nc4ccccc4n32)c1 (stereo unspecified)	USP10 block 40, USP8 block 46
N#Cc1ccc(NC(=O)Nc2cccn(Cc3c(F)cccc3Cl)c2=O)cc1	USP8 block 89
N#Cc1ccc(Cl)cc1NC(=O)COC(=O)c1n[nH]c2ccccc12	USP8 block 34
CNC(=O)c1cc2nc(N(C)C)n(-c3ccc(F)cc3)c2s1	USP8 block 89
Cc1ccn2c(NC(=O)c3cc(S(C)(=O)=O)ccc3Cl)c(-c3ccccc3)nc2c1	none
Cc1cccc(S(=O)(=O)Nc2ccc(N3CCN(C)CC3)c(C(=O)O)c2)c1	USP8 block 88.9
COc1cccc(-n2c(=O)c(C(=O)NCc3ccccc3)c(O)c3cccnc32)c1	USP8 block 80
CC(C)CCN1C(=O)C2C(C(=O)Nc3ccc(Oc4ccccc4)cc3)C3C=CC2(O3)C1C(=O)NC1CCCCC1 (stereo unspecified)	OTUD3 block 30.1, USP8 block 30.5
COCCn1c(SCc2nc(N)nc(Nc3ccccc3)n2)nnc1-c1cccc(C)c1	none
Cc1ccccc1C(CC(=O)Nc1ncccc1C)n1cccc1 (stereo unspecified)	none
Cc1ccc(NC(=O)Cn2cc(-c3nc(C4CC4)no3)ccc2=O)cc1C	none
COc1ccc(-c2cc3nc(Nc4cc(OC)c(OC)c(OC)c4)ccn3n2)cc1	none
O=C(NCCc1nc2ccccc2n1Cc1ccccc1F)c1ccc(Cl)cc1	USP10 block 30
O=c1[nH]c(C2CCN(S(=O)(=O)c3ccc(S(=O)(=O)N4CCOCC4)cc3)CC2)nc2c1nnn2Cc1ccc(F)cc1	USP10 block 45, UCHL1 block 31, USP8 block 89, USP7 inh 30
CN(Cc1ccc2c(c1)OCO2)C(=O)Cn1cnc2sc(-c3ccccc3)cc2c1=O	USP8 block 55.0
Cn1nc(-c2ccccc2)c2cc(C(=O)N3CCOCC3)sc21	none
CC(C)(C)C(=O)N1CCc2[nH]nc(-c3ccc(F)cc3)c2C1	none
O=C(CN1CCCc2ccccc21)Nc1ccc(N2CCOCC2)cc1	none
Cc1cccc(NC(=O)[C@@H]2CCCN2C2=NS(=O)(=O)c3ccccc32)c1C	USP8 block 46.4
Cc1ccnc(NC(=O)c2ccn(COc3ccc(Cl)cc3)n2)c1	USP8 block 31
O=S1(=O)CCN(Cc2ccccc2)c2c(F)nc(N3CCCCC3)c(F)c21	USP8 block 87
Cc1cccc(C(=O)NCCc2nc3ccccc3n2Cc2ccccc2F)c1	none
Cc1oc2ncn3nc(C(C)Oc4cccc5ccccc45)nc3c2c1C (stereo unspecified)	USP8 block 78
Cc1ccc(NC(=O)CSc2nnc(-c3n[nH]c4c3CCC4)n2N)cc1C	USP10 block 36
Cn1c(=O)[nH]c(=O)c2c(C3C(=O)Nc4ccccc43)c(-c3ccccc3)[nH]c21 (stereo unspecified)	none
COCCCNC(=O)c1ccc(-c2ccc(N3CCCCC3)nc2)cc1	USP8 block 37
O=C1NCCCC12CCN(Cc1cccc(OCc3ccc(F)cc3)c1)CC2	none
Cc1ccccc1OCC(=O)Nc1ccc2c(c1)CN(C(=O)c1ccco1)CC2	none
CCOC(=O)CSc1ncnc2c1sc1nc(C(C)C)c3c(c12)CCC3	none
CCN(CC)c1cc(C)c2cc(NC(=O)CCc3ccc(OC)cc3)ccc2n1	USP8 block 54
